The record followed here is PubChem BioAssay (EPA / NIEHS).

Records with an inconclusive call do not appear. Calls of active or inactive are those of the source. How the source made its calls, unless noted: active means hit-call score of the fitted dose curve at least 0.9, where 1 is the maximum; inactive means score below 0.9.

The target of assay [1] is Glucocorticoid receptor (Homo sapiens) (UniProt P04150). Kind of assay: ATG_GR_TRANS: Attagene TRANS-FACTORIAL HepG2 Assay for human Glucocorticoid Receptor (GR) (AID 2282978; active means hit-call score of the fitted dose curve at least 0.9, where 1 is the maximum;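 further: activators score as hits since higher reporter transcript over DMSO is fitted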). Conditions: HepG2 Attagene TRANS GR reporter, mRNA transcription. The essentials: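 Fluorescent capillary-electrophoresis quantitation of reporter mRNA is the readout, taken 24 h after dosing human HepG2 cells carrying transiently transfected GAL4-UAS reporter units activated by chimeric NR-GAL4 fusions; activity scored as induction over DMSO.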
Sequence of Glucocorticoid receptor (Homo sapiens) (P04150 whole entry, looked up, the tested form may be a part): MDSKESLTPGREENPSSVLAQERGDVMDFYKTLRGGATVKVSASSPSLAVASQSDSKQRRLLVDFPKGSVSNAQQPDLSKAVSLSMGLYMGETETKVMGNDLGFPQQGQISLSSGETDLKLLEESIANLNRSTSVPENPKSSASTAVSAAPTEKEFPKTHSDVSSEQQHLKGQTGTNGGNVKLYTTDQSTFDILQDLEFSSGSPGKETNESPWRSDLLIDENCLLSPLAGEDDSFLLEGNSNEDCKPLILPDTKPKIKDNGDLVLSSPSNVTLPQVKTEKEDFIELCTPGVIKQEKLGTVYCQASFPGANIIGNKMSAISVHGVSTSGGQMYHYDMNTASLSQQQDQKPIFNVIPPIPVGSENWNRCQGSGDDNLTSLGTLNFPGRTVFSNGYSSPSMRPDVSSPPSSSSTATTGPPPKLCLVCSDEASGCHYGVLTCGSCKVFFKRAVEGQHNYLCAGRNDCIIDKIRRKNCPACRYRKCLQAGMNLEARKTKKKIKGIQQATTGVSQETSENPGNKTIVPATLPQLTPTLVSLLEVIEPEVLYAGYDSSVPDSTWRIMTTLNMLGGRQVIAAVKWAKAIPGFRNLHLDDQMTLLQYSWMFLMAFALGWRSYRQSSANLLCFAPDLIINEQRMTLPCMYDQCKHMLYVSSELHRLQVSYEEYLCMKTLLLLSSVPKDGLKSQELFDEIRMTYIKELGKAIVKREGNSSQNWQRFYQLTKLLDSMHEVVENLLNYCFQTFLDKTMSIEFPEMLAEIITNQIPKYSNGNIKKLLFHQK

Assay [2] deals with Oxysterols receptor LXR-alpha (Homo sapiens) (UniProt Q13133). Kind of assay: ATG_LXRa_TRANS: Attagene TRANS-FACTORIAL HepG2 Assay for human Liver X Receptor alpha (LXRa) (AID 2282980; active means hit-call score of the fitted dose curve at least 0.9, where 1 is the maximum). Conditions: HepG2 Attagene TRANS reporter, LXRa transactivation. The essentials:
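Transient HepG2 transfectants, 24 h dosing, RT-PCR/CE mRNA reporter quantitation; gain-of-signal vs DMSO.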

In assay [3] the target is Oxysterols receptor LXR-beta (Homo sapiens) (UniProt P55055). The assay is described as follows: ATG_LXRb_TRANS: Attagene TRANS-FACTORIAL HepG2 Assay for human Liver X Receptor beta (LXRb) (AID 2282981; active means hit-call score of the fitted dose curve at least 0.9, where 1 is the maximum). To be noted: HepG2 Attagene TRANS GAL4-LXRb reporter, mRNA. The method, boiled down: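 HepG2 cells transiently transfected with multiple reporter transcription units carrying chimeric NR-Gal4 proteins acting on GAL4-UAS reporters; compound exposure 24 h. Reporter mRNA quantified by RT-PCR, 6-FAM labelling, HpaI digestion and capillary electrophoresis; gain of signal versus DMSO.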
Sequence of Oxysterols receptor LXR-beta (Homo sapiens) (P55055 whole entry, looked up, the tested form may be a part): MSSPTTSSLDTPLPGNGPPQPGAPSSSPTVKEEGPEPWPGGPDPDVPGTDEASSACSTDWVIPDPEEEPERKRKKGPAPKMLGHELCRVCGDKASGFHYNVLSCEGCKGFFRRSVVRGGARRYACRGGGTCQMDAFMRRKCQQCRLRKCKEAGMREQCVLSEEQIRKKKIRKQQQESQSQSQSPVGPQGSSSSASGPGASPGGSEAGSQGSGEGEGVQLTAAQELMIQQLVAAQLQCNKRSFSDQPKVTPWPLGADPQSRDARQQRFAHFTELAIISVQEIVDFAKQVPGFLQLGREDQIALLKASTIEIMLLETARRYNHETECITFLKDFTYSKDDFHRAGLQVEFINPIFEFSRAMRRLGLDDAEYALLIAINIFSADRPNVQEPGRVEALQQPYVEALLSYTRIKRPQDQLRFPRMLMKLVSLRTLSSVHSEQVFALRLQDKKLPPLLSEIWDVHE

Assay [4] can be described thus: ATG_M_06_TRANS: Attagene TRANS-FACTORIAL HepG2 Assay for M06 Transcription Factor (Internal Marker) (AID 2282983; active means hit-call score of the fitted dose curve at least 0.9, where 1 is the maximum). Conditions: HepG2 Attagene TRANS M06 internal marker reporter. The essentials: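 Measured by capillary electrophoresis of fluorescently labelled RT-PCR products, this endpoint reflects reporter mRNA in HepG2 cells harbouring exogenous NR-GAL4 reporter constructs after 24 h exposure, with DMSO as baseline.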

The target of assay [5] is Nuclear receptor subfamily 4 group A member 2 (Homo sapiens) (UniProt P43354). The assay is described as follows: ATG_NURR1_TRANS: Attagene TRANS-FACTORIAL HepG2 Assay for human Nuclear Receptor Related Protein 1 (NURR1) (AID 2282985; active means hit-call score of the fitted dose curve at least 0.9, where 1 is the maximum). To be noted: HepG2 Attagene TRANS reporter, mRNA readout. The method, boiled down: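 HepG2 cells transiently transfected with GAL4-UAS reporter units and chimeric NR-Gal4 constructs; chemical exposure 24 h. Reporter mRNA quantified by RT-PCR, fluorescent labelling and capillary electrophoresis; gain of signal fitted relative to DMSO baseline.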
Sequence of Nuclear receptor subfamily 4 group A member 2 (Homo sapiens) (P43354 whole entry, looked up, the tested form may be a part): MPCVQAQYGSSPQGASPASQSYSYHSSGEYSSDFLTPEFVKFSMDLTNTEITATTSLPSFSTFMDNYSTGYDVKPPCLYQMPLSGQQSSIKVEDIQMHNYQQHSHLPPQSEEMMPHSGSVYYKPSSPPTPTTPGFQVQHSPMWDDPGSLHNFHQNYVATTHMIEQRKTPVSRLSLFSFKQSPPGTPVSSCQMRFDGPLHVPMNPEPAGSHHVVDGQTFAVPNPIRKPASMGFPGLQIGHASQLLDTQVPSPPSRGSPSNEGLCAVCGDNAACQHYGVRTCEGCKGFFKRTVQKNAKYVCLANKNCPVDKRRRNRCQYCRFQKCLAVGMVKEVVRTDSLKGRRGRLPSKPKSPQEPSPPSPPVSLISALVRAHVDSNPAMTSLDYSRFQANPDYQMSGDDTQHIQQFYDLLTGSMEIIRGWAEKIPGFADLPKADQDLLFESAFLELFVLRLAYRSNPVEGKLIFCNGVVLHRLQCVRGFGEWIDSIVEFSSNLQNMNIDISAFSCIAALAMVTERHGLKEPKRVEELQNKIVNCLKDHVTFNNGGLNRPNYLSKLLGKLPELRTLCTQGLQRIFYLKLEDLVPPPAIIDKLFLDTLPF

For assay [6], the target named is Transcriptional activator Myb (Homo sapiens) (UniProt P10242). Kind of assay: ATG_Myb_CIS: Attagene CIS-FACTORIAL HepG2 Assay for human Myeloblastosis (Myb) Proto-Oncogene Transcription Factor (AID 2282986). To be noted: HepG2 Attagene CIS-FACTORIAL Myb reporter transcription; actives raise or lower the signal. The method, boiled down: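 Reporter transcript levels, quantified by fluorescent RT-PCR and capillary electrophoresis, serve as the read-out. Transfected HepG2 cells carrying cis-promoter reporter units are dosed for 24 hours, and curves are fitted bidirectionally against DMSO controls.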
Sequence of Transcriptional activator Myb (Homo sapiens) (P10242 whole entry, looked up): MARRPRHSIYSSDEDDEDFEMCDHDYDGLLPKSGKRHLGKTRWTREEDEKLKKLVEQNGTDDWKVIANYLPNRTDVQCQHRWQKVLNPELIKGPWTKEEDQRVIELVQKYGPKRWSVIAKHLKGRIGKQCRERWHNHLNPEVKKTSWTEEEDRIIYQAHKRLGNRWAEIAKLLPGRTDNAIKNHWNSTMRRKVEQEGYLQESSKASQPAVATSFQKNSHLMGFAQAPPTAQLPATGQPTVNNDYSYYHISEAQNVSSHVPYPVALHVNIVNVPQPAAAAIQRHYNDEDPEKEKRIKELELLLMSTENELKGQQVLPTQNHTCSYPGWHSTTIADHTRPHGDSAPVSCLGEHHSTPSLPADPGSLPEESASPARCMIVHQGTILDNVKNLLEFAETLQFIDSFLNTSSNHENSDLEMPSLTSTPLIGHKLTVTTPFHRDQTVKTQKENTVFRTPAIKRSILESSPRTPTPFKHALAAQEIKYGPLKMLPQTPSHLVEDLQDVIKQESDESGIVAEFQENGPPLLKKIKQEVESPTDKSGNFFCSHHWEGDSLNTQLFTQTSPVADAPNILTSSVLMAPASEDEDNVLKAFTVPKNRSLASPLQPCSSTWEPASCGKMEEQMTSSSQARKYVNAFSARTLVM

Assay [7] addresses Nuclear respiratory factor 1 (Homo sapiens) (UniProt Q16656). Kind of assay: ATG_NRF1_CIS: Attagene CIS-FACTORIAL HepG2 Assay for human Nuclear Respiratory Factor 1 (NRF1) Orphan Gene (AID 2282987). To be noted: HepG2 NRF1 cis-element reporter, Attagene multiplex; actives raise or lower the signal. The method, boiled down:
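Multiplexed cis-reporter assay, HepG2 cells, 24 h treatment. Total RNA → oligo(dT) RT → PCR with reporter-specific primers → 6-FAM primer extension → HpaI cut → CE. Bidirectional fit vs DMSO.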

Assay [8] in a line: ATG_NFI_CIS: Attagene CIS-FACTORIAL HepG2 Assay for human Nuclear Factor I (NFI) (AID 2282989). To be noted: HepG2 cis-regulatory reporter, NFI response element transcription; actives raise or lower the signal. The method, boiled down:
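Transfected HepG2 liver cells, exposed 24 h, supplied total RNA for oligo(dT) reverse transcription and reporter-specific PCR. Labelled, HpaI-cut fragments were sized by capillary electrophoresis; DMSO set the baseline for bidirectional fitting.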

Assay [9] concerns the target Myc proto-oncogene protein (Homo sapiens) (UniProt P01106). The assay is described as follows: ATG_Myc_CIS: Attagene CIS-FACTORIAL HepG2 Assay for human Myelocytomatosis (Myc) Proto-Oncogene Transcription Factor (AID 2282990). To be noted: HepG2, Attagene cis-reporter transcription factor activity; actives raise or lower the signal. The essentials: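 Multiplexed cis-reporter transcription in HepG2 cells after 24 h chemical treatment. Reporter mRNA measured by RT-PCR and capillary electrophoresis fluorescence; activity fitted bidirectionally against DMSO control.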

The nature of assay [10]: ATG_NRF2_ARE_CIS: Attagene CIS-FACTORIAL HepG2 Assay for human Nuclear Factor Erythroid 2 Related Factor 2 (NFR2) response to Antioxidant Response Elements (ARE) (AID 2282992). Conditions: HepG2 Attagene ARE/NRF2 reporter, transcription factor activity; actives raise or lower the signal. The essentials: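 Cis-factorial assay: transfected HepG2 reporter library, 24 h dosing, mRNA readout via RT-PCR/CE; DMSO-referenced bidirectional analysis.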

Assay [11] is described as follows: ATG_Oct_MLP_CIS: Attagene CIS-FACTORIAL HepG2 Assay for human Octamer-Binding Transcription Factor (Oct) (AID 2282993). To be noted: HepG2 Attagene cis-factorial Oct reporter, mRNA; actives raise or lower the signal. The method, boiled down:
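Using HepG2 cells bearing transfected cis-reporter constructs, mRNA induction was read after 24 h by fluorescent RT-PCR and capillary electrophoresis, with DMSO defining baseline for gain- or loss-of-signal fits.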

The target of assay [12] is Cellular tumor antigen p53 (Homo sapiens) (UniProt P04637). The assay is described as follows: ATG_p53_CIS: Attagene CIS-FACTORIAL HepG2 Assay for human p53 Transcription Factor (AID 2282994). To be noted: HepG2 p53 cis-element reporter, Attagene mRNA; actives raise or lower the signal. The method, boiled down:
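Using HepG2 hepatoma cells carrying cis-acting multiplexed reporters, mRNA induction is detected after a 24 h exposure. Gain- and loss-of-signal responses are fitted relative to DMSO-treated cells.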

Assay [13] in a line: ATG_M_32_TRANS: Attagene TRANS-FACTORIAL HepG2 Assay for M32 Transcription Factor (Internal Marker) (AID 2282984; active means hit-call score of the fitted dose curve at least 0.9, where 1 is the maximum). To be noted: HepG2 Attagene TRANS M32 internal marker reporter. The essentials:
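HepG2 cells transiently transfected with multiple GAL4-UAS reporter transcription units, dosed for 24 hours; reporter mRNA quantified by RT-PCR, 6-FAM primer extension, HpaI digestion and capillary electrophoresis. Gain-of-signal fitted versus DMSO baseline; internal background-control marker.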

The nature of assay [14]: ATG_NF_kB_CIS: Attagene CIS-FACTORIAL HepG2 Assay for human Nuclear Factor Kappa B (NF-kB) (AID 2282991). To be noted: HepG2 Attagene cis-factorial NF-kB reporter mRNA; actives raise or lower the signal. The essentials:
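Transient MRTU transfection of human HepG2 liver cells → 24 h chemical exposure → total RNA, oligo(dT) RT → PCR, 6-FAM primer extension, HpaI digest 2 h 37 C → CE fragment analysis. Bidirectional fitting, DMSO negative control.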

A short description of assay [15]: BSK_3C_TissueFactor: BioMAP Diversity Plus: 3C Assay for Tissue Factor Biomarker Activity (AID 2282997). To be noted: BioMAP 3C HUVEC, tissue factor biomarker readout; actives raise or lower the signal. The method, boiled down:
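Values derive from bidirectional curve fitting against DMSO of Tissue Factor ELISA signals, taken 24 h after dosing primary human umbilical vein endothelial cells.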

Assay [16] in a line: BSK_3C_uPAR: BioMAP Diversity Plus: 3C Assay for Urokinase-type plasminogen activator receptor (uPAR) Biomarker Activity (AID 2282998). To be noted: BioMAP 3C HUVEC, uPAR biomarker ELISA; actives raise or lower the signal. The essentials: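 In this endothelial cell-based assay, human umbilical vein primary cells were treated with chemicals and harvested at 24 h. uPAR was quantified using ELISA, with gains or losses fitted relative to DMSO controls.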
Background: ELISA stands for enzyme-linked immunosorbent assay.

Assay [17] can be described thus: BSK_3C_VCAM1: BioMAP Diversity Plus: 3C Assay for Vascular cell adhesion molecule 1 (VCAM1) Biomarker Activity (AID 2282999). To be noted: BioMAP 3C HUVEC, VCAM1 ELISA, cytokine-stimulated; actives raise or lower the signal. The essentials: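 Human umbilical vein endothelial cells were dosed with compound for 24 h, after which cell-surface VCAM-1 was quantified by ELISA. Bidirectional curve fitting used DMSO as negative control and activity baseline.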

Assay [18] can be described thus: BSK_4H_Eotaxin3: BioMAP Diversity Plus: 4H Assay for Eotaxin 3 Biomarker Activity (AID 2283000).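 On outcome: CCL26 protein level quantified by ELISA in parallel with SRB cytotoxicity check.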 Conditions: primary human endothelial cells (HUVEC); actives raise or lower the signal. The method, boiled down: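 Endothelial primary cells (human umbilical vein) exposed to compound for 24 h. ELISA detection of Eotaxin-3.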
The target of assay [19] is Hepatocyte nuclear factor 4-alpha (Homo sapiens) (UniProt P41235). The assay is described as follows: ATG_HNF4a_TRANS: Attagene TRANS-FACTORIAL HepG2 Assay for human Hepatocyte Nuclear Factor 4 alpha (HNF4a) (AID 2282982; active means hit-call score of the fitted dose curve at least 0.9, where 1 is the maximum). Conditions: HepG2 HNF4a transactivation reporter, mRNA readout. The essentials:
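HepG2 cells transiently transfected with multiplexed GAL4-UAS reporter units responsive to chimeric NR-GAL4 proteins; compound exposure 24 h. Reporter mRNA quantified by RT-PCR, 6-FAM labelling, HpaI digestion and capillary electrophoresis; gain of signal versus DMSO baseline.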

The target in assay [20] is Bile acid receptor (Homo sapiens) (UniProt Q96RI1). The assay is described as follows: ATG_FXR_TRANS: Attagene TRANS-FACTORIAL HepG2 Assay for Farnesoid X Receptor (FXR) (AID 2282979; active means hit-call score of the fitted dose curve at least 0.9, where 1 is the maximum;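 further: hits raise reporter mRNA above DMSO so AC50 marks FXR activation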). To be noted: HepG2 Attagene TRANS FXR-GAL4 reporter transcription. The method, boiled down: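 Chimeric FXR-GAL4 activity in transiently transfected human HepG2 liver cells is scored as induction of reporter mRNA after 24 h of dosing. Detection uses RT-PCR with fluorescent labelling and capillary electrophoresis, with DMSO serving as baseline.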

Sequence of Nuclear respiratory factor 1 (Homo sapiens) (Q16656 whole entry, looked up): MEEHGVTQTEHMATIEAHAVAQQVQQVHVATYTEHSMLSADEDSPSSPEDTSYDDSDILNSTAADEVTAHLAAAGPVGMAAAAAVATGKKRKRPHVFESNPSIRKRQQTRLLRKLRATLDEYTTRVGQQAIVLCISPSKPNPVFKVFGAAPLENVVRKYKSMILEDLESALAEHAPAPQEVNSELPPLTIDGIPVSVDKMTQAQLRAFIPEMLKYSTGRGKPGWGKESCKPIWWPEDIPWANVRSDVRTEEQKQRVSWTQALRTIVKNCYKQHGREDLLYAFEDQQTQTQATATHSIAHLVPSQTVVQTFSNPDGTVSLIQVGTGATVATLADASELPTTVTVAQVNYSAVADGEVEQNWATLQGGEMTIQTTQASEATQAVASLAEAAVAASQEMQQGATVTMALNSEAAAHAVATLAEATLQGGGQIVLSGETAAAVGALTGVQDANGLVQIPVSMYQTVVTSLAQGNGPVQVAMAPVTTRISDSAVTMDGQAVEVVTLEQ
Sequence of Myc proto-oncogene protein (Homo sapiens) (P01106 whole entry, looked up): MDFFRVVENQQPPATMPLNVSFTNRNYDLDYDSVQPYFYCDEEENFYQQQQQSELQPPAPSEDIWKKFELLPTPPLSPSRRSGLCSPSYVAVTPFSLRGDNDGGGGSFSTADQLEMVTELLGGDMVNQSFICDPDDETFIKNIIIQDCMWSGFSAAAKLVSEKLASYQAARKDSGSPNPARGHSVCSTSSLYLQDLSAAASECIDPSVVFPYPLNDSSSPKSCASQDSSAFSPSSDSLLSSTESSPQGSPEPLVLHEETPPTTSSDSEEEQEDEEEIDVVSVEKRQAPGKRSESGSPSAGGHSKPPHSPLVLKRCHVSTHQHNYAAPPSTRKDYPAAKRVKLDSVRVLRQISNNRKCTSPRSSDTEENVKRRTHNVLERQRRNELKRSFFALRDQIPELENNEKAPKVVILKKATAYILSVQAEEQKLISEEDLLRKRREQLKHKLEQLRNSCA
Sequence of Cellular tumor antigen p53 (Homo sapiens) (P04637 whole entry, looked up): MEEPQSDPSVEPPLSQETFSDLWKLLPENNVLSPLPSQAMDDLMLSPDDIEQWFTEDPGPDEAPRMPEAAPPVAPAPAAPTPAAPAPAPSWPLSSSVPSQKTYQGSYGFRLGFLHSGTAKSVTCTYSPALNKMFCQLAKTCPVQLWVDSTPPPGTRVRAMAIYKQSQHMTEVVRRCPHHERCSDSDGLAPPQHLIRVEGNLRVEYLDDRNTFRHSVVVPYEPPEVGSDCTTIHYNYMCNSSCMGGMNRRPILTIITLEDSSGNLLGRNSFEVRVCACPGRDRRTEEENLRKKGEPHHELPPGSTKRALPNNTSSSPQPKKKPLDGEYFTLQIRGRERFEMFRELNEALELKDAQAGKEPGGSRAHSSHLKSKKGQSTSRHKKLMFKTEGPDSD
Sequence of Oxysterols receptor LXR-alpha (Homo sapiens) (Q13133 whole entry, looked up): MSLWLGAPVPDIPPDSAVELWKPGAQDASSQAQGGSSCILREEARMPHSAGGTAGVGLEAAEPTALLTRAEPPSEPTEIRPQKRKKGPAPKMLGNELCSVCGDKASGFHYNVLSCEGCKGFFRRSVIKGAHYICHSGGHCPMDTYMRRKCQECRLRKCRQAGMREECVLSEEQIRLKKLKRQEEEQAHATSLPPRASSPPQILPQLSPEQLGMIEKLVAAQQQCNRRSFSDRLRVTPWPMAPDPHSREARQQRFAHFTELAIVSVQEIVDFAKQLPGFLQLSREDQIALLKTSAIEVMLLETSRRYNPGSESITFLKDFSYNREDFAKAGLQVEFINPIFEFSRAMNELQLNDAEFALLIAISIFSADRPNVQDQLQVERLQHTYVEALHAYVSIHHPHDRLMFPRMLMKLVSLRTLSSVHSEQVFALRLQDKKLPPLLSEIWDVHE
Sequence of Hepatocyte nuclear factor 4-alpha (Homo sapiens) (P41235 whole entry, looked up, the tested form may be a part): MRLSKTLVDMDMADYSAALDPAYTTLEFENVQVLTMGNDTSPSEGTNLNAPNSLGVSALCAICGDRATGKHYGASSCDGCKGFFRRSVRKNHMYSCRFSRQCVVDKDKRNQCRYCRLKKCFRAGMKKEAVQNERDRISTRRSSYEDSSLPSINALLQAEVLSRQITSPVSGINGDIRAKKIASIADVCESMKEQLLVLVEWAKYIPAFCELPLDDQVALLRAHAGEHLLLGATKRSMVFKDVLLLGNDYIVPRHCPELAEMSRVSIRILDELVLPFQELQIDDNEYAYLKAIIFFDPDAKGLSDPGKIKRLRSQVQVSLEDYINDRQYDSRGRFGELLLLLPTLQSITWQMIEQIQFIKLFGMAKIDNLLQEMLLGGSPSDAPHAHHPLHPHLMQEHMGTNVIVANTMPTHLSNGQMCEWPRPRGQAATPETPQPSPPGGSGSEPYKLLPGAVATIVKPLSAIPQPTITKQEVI

As for `COC(=O)OC`, the result in assay [1], in assay [2], in assay [3], in assay [4], in assay [5] and in assay [6] was inactive. The call in assay [7], in assay [8], in assay [9], in assay [10], in assay [11] and in assay [12] was inactive.

With `CC1CCC(C(C)CS)CC1S` (stereo not given), the compound was classed as inactive in [1], in [2], in [3], in [4], in assay [13] and in assay [7]. Moreover, the compound was called inactive in assay [8], in [14] and in [16]. For the same compound, the AC50 (commonly the concentration at which the activity in the assay is half-maximal) in assay [6] is 50.5 µM (active); in [9], 52.4 µM (active); in assay [10], 33.4 µM (active); in [11], 26.1 µM (active); in [12], 52.6 µM (active); in assay [15], 36.7 µM (active). Besides, the results for the AC50 in [17] and in [18] were 30 µM (active) and 30.3 µM (active), respectively.

As for `CC1=CCC(O)(C(C)C)CC1` (stereo not given), the result in assay [1], in assay [2], in [3], in [19], in assay [4] and in assay [13] was inactive. The outcome in [6], in assay [7], in assay [8], in assay [9], in assay [10] and in assay [11] was inactive. The compound was called inactive in assay [12].

`C=C(C)C(=O)OCCOC(=O)CC(C)=O`: the result in assay [1], in assay [2], in assay [3], in assay [13], in assay [6] and in assay [7] was inactive. In addition, the compound was called inactive in [8], in assay [9], in assay [14], in assay [10], in assay [11] and in assay [12].

In the case of `O=C(O)c1cn(C2CC2)c2cc(N3CCNCC3)c(F)cc2c1=O`, the compound was classed as inactive in assay [1], in assay [20], in assay [4], in assay [6], in [9] and in [11]. For the same compound, the result in assay [12], in [15], in assay [16], in [17] and in assay [18] was inactive.
